Assay results as given in the supplement of paper PMC10849652.
Targets with a hit are over-represented here; the source holds about 7,900 in all. About 0.6% of all pairs of compound and target were hits.

Each target was assayed with CCn1c(C(=O)N(C2CC2)C2CC2)cc2c3c(ncn3C)c(Nc3cc(C)n(C)n3)nc21 (assay: log2 fold change, soluble protein after heating vs DMSO (PISA); higher = thermal stabilisation; K562 cells, 10 uM, 30 min; active = over 0.2 and 3.5 SD of the protein, either way, in both replicates (recomputed)).
Method in brief: (§1)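 Thermal stability values are relative to control samples and come from duplicates. They are expressed as log2 fold changes. For measurement, K562 cells (2×10^6 cells/mL) received 10 μM compound for 30 min, and aliquots were heated for 3 min over 48°C-58°C, pooled, and extracted at 4°C in PBS with 0.5% NP-40. Soluble protein, the supernatant after 21,000xg for 90 min, was quantified by TMTpro 16plex LC-MS/MS with equalised channel sums.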

UniProt Q6ZRS2, sequence (Q6ZRS2 whole entry, looked up): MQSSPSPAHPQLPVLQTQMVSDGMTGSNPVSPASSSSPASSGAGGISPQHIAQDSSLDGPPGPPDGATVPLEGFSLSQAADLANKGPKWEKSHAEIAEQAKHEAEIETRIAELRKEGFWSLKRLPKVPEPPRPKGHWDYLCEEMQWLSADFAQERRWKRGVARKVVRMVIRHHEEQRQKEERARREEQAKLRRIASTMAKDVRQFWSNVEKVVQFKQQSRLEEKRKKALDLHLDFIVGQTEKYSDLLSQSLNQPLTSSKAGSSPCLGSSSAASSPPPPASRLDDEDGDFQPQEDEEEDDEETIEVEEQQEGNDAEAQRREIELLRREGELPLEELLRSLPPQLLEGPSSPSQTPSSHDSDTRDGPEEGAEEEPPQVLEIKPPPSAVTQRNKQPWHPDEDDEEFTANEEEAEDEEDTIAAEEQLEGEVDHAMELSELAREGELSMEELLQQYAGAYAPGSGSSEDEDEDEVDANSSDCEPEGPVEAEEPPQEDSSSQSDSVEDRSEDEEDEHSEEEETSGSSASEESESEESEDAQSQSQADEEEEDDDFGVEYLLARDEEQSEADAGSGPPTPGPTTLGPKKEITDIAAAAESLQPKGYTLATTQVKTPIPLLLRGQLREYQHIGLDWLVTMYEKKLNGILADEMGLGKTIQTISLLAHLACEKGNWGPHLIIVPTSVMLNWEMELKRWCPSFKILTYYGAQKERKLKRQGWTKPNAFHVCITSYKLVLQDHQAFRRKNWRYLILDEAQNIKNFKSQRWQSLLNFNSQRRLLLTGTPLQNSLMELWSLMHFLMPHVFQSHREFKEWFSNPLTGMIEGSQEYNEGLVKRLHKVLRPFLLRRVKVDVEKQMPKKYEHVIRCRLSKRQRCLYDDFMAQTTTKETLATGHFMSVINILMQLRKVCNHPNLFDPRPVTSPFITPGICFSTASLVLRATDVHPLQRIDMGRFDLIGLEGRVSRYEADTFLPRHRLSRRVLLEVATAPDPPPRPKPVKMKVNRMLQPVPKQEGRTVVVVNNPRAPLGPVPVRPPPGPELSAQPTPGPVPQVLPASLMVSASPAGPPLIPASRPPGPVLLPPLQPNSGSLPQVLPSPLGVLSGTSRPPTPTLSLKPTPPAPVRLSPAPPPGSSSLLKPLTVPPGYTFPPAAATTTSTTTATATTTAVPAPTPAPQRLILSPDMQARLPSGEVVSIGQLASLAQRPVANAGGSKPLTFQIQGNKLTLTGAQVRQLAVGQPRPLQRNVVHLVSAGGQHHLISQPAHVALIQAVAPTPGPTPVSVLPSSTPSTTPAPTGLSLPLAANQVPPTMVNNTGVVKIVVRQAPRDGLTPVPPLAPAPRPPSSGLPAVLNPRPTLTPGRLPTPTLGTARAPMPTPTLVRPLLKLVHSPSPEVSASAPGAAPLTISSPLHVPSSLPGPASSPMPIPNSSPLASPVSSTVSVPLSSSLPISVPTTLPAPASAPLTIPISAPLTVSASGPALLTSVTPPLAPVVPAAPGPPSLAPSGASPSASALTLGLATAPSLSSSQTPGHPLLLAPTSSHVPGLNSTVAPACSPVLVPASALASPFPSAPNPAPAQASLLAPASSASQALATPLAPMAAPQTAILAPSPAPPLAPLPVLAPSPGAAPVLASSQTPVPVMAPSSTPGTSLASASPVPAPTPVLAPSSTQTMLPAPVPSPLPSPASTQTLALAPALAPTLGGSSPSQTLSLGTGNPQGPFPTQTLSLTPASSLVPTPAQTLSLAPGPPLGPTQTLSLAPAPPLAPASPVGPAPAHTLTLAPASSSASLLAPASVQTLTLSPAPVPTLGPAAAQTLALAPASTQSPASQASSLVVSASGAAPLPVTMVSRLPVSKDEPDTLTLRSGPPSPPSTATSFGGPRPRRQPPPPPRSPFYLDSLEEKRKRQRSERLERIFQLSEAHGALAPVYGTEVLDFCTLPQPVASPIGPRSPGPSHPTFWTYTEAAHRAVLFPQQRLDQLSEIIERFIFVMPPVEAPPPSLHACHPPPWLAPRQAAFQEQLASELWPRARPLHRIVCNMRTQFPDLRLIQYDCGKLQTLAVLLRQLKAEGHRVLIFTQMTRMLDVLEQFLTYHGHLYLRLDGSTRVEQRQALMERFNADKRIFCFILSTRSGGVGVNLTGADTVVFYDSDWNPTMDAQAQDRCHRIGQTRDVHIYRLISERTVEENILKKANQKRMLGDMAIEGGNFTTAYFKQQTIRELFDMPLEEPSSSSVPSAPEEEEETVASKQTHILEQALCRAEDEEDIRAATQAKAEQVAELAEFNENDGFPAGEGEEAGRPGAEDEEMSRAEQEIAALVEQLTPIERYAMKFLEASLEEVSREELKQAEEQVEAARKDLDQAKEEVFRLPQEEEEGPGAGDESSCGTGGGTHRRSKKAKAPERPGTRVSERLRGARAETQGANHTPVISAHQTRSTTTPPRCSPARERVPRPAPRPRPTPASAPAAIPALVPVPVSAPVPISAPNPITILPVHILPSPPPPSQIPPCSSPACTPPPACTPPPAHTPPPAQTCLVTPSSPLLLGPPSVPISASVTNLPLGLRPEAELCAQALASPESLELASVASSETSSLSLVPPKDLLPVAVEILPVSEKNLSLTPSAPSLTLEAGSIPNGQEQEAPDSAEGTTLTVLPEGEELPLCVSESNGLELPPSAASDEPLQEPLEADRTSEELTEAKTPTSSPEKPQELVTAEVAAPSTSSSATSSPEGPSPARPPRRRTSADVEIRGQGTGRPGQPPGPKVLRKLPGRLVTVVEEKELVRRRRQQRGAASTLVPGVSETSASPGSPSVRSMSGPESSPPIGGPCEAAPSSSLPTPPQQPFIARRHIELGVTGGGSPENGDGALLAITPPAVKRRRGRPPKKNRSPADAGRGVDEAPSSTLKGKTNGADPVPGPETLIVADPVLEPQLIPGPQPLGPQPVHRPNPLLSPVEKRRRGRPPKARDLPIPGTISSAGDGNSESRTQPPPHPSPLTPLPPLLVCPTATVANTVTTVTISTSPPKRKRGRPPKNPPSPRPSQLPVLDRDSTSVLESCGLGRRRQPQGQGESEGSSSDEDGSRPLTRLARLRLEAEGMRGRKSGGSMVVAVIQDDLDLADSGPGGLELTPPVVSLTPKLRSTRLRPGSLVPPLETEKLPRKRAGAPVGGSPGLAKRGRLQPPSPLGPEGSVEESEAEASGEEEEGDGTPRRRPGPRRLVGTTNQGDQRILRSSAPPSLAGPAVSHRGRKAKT
UniProt Q9UL54, sequence (Q9UL54 whole entry, looked up): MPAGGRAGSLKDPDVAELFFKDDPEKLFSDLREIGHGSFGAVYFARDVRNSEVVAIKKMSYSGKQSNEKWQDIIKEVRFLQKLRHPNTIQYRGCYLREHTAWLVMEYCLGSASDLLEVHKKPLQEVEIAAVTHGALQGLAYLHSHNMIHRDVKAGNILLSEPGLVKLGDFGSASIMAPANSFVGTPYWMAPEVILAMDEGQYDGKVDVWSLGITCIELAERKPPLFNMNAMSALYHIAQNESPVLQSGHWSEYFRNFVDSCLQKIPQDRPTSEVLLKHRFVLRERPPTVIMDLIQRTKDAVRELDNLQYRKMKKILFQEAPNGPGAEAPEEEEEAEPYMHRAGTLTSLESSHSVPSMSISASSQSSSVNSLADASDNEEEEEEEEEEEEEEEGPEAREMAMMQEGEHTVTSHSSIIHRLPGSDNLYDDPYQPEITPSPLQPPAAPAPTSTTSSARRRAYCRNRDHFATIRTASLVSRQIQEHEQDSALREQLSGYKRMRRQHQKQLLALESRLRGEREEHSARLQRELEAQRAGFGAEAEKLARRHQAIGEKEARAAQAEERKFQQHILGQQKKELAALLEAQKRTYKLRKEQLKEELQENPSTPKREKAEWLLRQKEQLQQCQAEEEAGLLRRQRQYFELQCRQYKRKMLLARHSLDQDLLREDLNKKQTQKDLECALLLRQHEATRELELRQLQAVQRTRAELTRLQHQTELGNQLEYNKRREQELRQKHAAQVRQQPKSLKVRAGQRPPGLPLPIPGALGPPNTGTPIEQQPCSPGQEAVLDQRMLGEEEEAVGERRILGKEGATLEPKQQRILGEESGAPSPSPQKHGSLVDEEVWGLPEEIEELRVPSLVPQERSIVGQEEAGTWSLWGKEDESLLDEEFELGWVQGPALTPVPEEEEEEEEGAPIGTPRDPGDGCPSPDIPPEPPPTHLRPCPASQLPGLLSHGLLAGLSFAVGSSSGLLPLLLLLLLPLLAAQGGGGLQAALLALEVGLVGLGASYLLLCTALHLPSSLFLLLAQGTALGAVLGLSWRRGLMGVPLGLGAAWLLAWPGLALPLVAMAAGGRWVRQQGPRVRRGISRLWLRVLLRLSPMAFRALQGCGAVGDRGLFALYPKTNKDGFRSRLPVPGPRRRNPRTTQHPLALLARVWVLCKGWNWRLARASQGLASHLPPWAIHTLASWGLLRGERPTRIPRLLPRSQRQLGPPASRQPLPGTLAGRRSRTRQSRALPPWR
UniProt Q8N5G0, sequence (Q8N5G0 whole entry, looked up): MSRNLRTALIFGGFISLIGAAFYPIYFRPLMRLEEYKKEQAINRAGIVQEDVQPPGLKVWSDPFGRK
UniProt Q96BZ9, sequence (Q96BZ9 whole entry, looked up): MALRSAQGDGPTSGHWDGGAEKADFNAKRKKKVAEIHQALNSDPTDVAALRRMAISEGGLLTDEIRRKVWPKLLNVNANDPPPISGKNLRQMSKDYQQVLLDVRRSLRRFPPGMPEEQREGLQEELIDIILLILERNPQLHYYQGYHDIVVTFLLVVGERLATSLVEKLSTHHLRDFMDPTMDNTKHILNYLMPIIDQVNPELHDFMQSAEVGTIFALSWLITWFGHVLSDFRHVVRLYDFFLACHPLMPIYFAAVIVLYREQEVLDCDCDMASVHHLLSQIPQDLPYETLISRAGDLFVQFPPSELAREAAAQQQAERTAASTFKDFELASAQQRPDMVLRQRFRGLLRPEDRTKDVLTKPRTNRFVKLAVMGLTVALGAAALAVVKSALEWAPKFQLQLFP
UniProt Q9BYN0, sequence (Q9BYN0 whole entry, looked up): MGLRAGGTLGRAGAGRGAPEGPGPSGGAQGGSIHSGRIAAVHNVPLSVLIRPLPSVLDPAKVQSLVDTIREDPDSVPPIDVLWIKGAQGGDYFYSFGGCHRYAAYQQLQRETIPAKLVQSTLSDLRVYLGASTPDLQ

log2 fold change, inactive:
SLC38A2 (UniProt Q96QD8) 0.084, TAOK2 (UniProt Q9UL54) -0.277, SUN1 isoform 9 (UniProt O94901) 0.027, SRCAP (UniProt Q6ZRS2) 0.066

The targets below were run with CCn1cc(-c2ccnc3[nH]c(-c4cccc(CN(C)C)c4)cc23)c(-c2ccc(NC(=O)N(C)C)cc2)n1 in the same assay as above.
Method in brief: as §1

log2 fold change, inactive:
SYNE2 isoform 2 (UniProt Q8WXH0) -0.274, TBK1 (UniProt Q9UHD2) 0.023, SLC38A7 (UniProt Q9NVC3) 0.109, TENT5C (UniProt Q5VWP2) 0.009, SRXN1 (UniProt Q9BYN0) 0.159, SMARCE1 (UniProt Q969G3) 0.053, SRC isoform 2 (UniProt P12931) -0.066, SRFBP1 (UniProt Q8NEF9) 0.049, SLC39A11 (UniProt Q8N1S5) -0.136, TBC1D15 isoform 3 (UniProt Q8TC07) -0.024, SNX15 (UniProt Q9NRS6) -0.016, SPPL2B (UniProt Q8TCT7) 0.028, SMIM20 isoform 2 (UniProt Q8N5G0) -0.065, SRSF9 (UniProt Q13242) 0.323, TBC1D20 isoform 3 (UniProt Q96BZ9) 0.028, TEX264 (UniProt Q9Y6I9) 0.499, SPCS2 (UniProt Q15005) -0.009, TJP1 (UniProt Q07157) -0.052, TACC2 (UniProt O95359) 0.041, SSBP4 (UniProt Q9BWG4) -0.009, SNRPB2 (UniProt P08579) 0.069, STK26 (UniProt Q9P289) -0.117, SP100 isoform 4 (UniProt P23497) 0.056, STARD3NL (UniProt O95772) -0.014, SNX5 (UniProt Q9Y5X3) -0.099, TARS2 (UniProt Q9BW92) -0.002, SPTBN1 (UniProt Q01082) 0.013, TAOK2 (UniProt Q9UL54) -0.076, SUN1 isoform 9 (UniProt O94901) 0.135, SRCAP (UniProt Q6ZRS2) -0.041
